In PubChem BioAssay AID588342 (National Center for Advancing Translational Sciences (NCATS), 2011):
Screen size: about 360,000 compounds; about 25,000 (6.9%) were called active. Entries that show only a call come without a potency. Roughly 9% stayed inconclusive and do not appear here. The call rests on the fitted dose curve; in most records, active means well fitted inhibition curve with a large enough effect; inconclusive means small, poorly fitted or top-dose-only effect; inactive means flat fitted curve, though single readings scatter. Many of the other results were omitted from the sample, so actives are more common in it than they were.

molecular target: Luciferin 4-monooxygenase (Photinus pyralis) (UniProt P08659); assay: qHTS profiling assay for firefly luciferase inhibitor/activator using purifed enzyme and Km concentrations of substrates (counterscreen for miR-21 project); conditions: purified FLuc, luminescence inhibition; series mostly up to 57.5 µM; further: nearly all actives have a fitted effect of over 55% in size
Sequence (P08659 whole entry, looked up): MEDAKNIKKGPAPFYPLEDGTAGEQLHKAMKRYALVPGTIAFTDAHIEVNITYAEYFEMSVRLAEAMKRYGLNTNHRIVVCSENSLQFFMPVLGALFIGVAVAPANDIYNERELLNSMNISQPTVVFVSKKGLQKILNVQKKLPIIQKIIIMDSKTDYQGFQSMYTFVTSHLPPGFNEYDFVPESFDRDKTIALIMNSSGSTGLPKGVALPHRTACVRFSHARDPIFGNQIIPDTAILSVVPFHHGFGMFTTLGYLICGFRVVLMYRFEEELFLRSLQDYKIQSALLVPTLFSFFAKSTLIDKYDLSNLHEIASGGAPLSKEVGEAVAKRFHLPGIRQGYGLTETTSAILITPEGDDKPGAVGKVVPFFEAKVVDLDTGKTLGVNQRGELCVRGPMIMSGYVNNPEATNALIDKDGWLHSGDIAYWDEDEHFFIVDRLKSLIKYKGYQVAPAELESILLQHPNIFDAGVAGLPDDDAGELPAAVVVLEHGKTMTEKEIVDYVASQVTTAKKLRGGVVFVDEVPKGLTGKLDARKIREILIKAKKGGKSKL
In short: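 Biochemical qHTS of compounds, final roughly 60 µM downward over six points, against 10 nM purified firefly luciferase using Km concentrations of substrates (10 uM D-luciferin, 10 uM ATP) in Tris acetate pH 7.5 buffer; luminescence output.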
Potency means the concentration at half of the fitted maximal effect.

Structure (SMILES) | Potency
Cc1ccc2c(c1)-c1c(cnn1CC(=O)Nc1ccccc1C#N)CO2 | inactive
Cc1ccc(CN2CC(C(=O)N3CCN(S(=O)(=O)c4ccccc4)CC3)CC2=O)cc1 (stereo unspecified) | inactive
Cc1ccccc1CNC(=O)c1ccc(NC(=O)N2CCCCc3ccccc32)cc1 | inactive
COc1ccc(Nc2cc(=O)oc3ccccc23)cc1 | inactive
O=S(=O)(Nc1ccccc1N1CCOCC1)c1ccc(Cl)s1 | inactive
CCOC(=O)c1cccc(NC(=O)C(Cc2ccccc2)NS(=O)(=O)c2cccc3nsnc23)c1 (stereo unspecified) | inactive
Cc1cccc(NC(=O)c2ccc(F)c(S(=O)(=O)N(C)C3CCCCC3)c2)c1 | inactive
CC1CN/C(=C\C(=O)c2ccc(Br)cc2)C(=O)N1 (stereo unspecified) | 1.9 µM (active)
CC1CCN(C2=NC(=O)/C(=C/c3ccc(O)cc3)S2)CC1 | 10.7 µM (active)
CC1=C(C(=O)Nc2ccccc2Cl)C(c2cccs2)n2ncnc2N1 (stereo unspecified) | inactive
O=C(CNS(=O)(=O)c1ccc2c(c1)OCCCO2)N1CCN(c2ccc(F)cc2)CC1 | inactive
CCc1ccc(NC(=O)CN2C(=O)C(c3ccccc3)=NC23CCCCCC3)cc1 | inactive
CC(=O)NC(CC(=O)Nc1nc(-c2ccccc2)c(C(C)=O)s1)c1ccccc1 (stereo unspecified) | inactive
CC(C)(C)NS(=O)(=O)c1ccc(NC(=O)C2CCCO2)cc1 (stereo unspecified) | inactive
CNS(=O)(=O)c1cccc(C(=O)OCCCC(=O)c2ccccc2)c1 | inactive
Cc1cccc(C(=O)OCC(=O)Nc2ccc(F)cc2)c1 | inactive
COc1ccc(C(=O)Nc2onc3c2CCCC3)cc1 | 0.601 µM (active)
CCOc1ccccc1NC(=O)CCn1cnnn1 | inactive
O=C(Nc1cn(-c2ccccc2)nc1-c1ccccc1)c1ccccc1 | 15.1 µM (active)
O=C(Nc1cccc(-n2cnnn2)c1)c1cccnc1 | inactive
COc1ccc(N(CCC(=O)NCCc2ccccc2)S(=O)(=O)c2ccc(C)cc2C)cc1 | inactive
CN(C(=O)COC(=O)c1ccc(Br)o1)c1c(N)n(Cc2ccccc2)c(=O)[nH]c1=O | inactive
COc1cc(F)c(C2=CC(=O)CC(C)(C)C2)cc1F | inactive
O=C(c1c(Cl)nc2sccn12)N1CCCc2ccccc21 | inactive
CCCn1c(CCNc2nc(-c3ccc(OC)cc3)cs2)nc2ccccc21 | inactive
CCOc1ccc2nc(N(CCN(C)C)C(=O)c3ccc4ccccc4c3)sc2c1 | inactive

Structure (SMILES) | Potency
S=C(NNC(=S)NC1CC2CCC1C2)NC1CC2C=CC1C2 (stereo unspecified) | inactive
CCOc1ccc(S(=O)(=O)Nc2nc3cc(OC)ccc3s2)cc1 | inactive
CCn1c(CNC(=O)c2ccccc2)nnc1SCC(=O)N1CCN(c2ccccc2)CC1 | inactive
O=C(Nc1ncccc1O)c1ccc(S(=O)(=O)N2CCCCCC2)cc1 | inactive
COc1cccc(CNC(=O)CN2C(=O)NC(Cc3ccccc3)(c3ccccc3)C2=O)c1 (stereo unspecified) | inactive
CCCn1c(NCc2ccc(N(CC)CC)cc2)nc2ccccc21 | inactive
CCN(CC)c1ccc(C(=O)c2cnc(/N=C/N(C)C)s2)cc1 | 16.9 µM (active)
O=C(CSc1nccn1C1CCCC1)Nc1cc(C(F)(F)F)ccc1Cl | inactive
COc1ccc(Cl)cc1N(C)C(=O)c1cc2c(=O)oc3ccc(C)cc3c2s1 | inactive
Cc1ccc(S(=O)(=O)NCCC(=O)NC2CCN(Cc3ccccc3)CC2)cc1 | inactive
COc1ccccc1CNC(=O)C1CCN(S(C)(=O)=O)CC1 | inactive
COC(=O)C1CCN(C(=O)c2ccc3oc(Cc4ccc(Cl)cc4)nc3c2)CC1 | inactive
CCc1ccccc1N1C(=O)CN(S(=O)(=O)CC)CC1(C)C(=O)NC1CCCCC1 (stereo unspecified) | inactive
CC(=O)c1cccc(NC(=O)[C@@H](NC(N)=O)C(C)C)c1 | inactive
C/C(=N\NC(=O)Cc1ccccc1[N+](=O)[O-])c1cccnc1 | 15.1 µM (active)
Cc1ccc(-c2cc(C(=O)N3CCc4ccccc4C3)no2)cc1 | 23.9 µM (active)
CCCc1nn2c(=O)cc(COC(=O)c3ccc(NC(=O)COc4ccc(F)cc4)cc3)nc2s1 | inactive
Cc1cc(C)c(S(=O)(=O)N2CCC(C(=O)OCc3c(C)noc3C)CC2)c(C)c1 | inactive
Cc1ccc(CN2C(=O)SC(Nc3ccccc3)C2=O)cc1 (stereo unspecified) | inactive
O=C(NCc1ccco1)C(=O)c1cn(CC(=O)N2CCCCCC2)c2ccccc12 | inactive
O=C(O)c1ccccc1N=N/C(=N/Nc1cc(S(=O)(=O)O)ccc1O)c1ccccc1 | 16.9 µM (active)
O=C(/C=C/c1ccccc1)c1ccoc1 | 15.1 µM (active)
CC1(C)CC(=O)C=C(c2ccc3ncccc3c2)C1 | inactive
COc1cc(C)ccc1OCCSc1nc2ccc(NC(=O)c3ccc(C)cc3)cc2s1 | inactive
O=c1[nH]c(CCl)nc2cc(-c3ccc(Cl)cc3)sc12 | 0.107 µM (active)
Nc1cc(C(F)(F)F)ccc1N1CCOCC1 | inactive

Structure (SMILES) | Potency
O=C(Nc1cccc2ccccc12)c1onc2c1CCCC2 | 8.49 µM (active)
COc1cccc(NC(=O)CS(=O)(=O)c2cn(CC(=O)N3CCOCC3)c3ccccc23)c1 | inactive
CC(C)OCCCNC(=O)c1cc(Sc2ccc(F)cc2)nc2ccccc12 | inactive
COc1ccc(C(=O)NCc2nnc(SCCOc3ccccc3)n2C)cc1 | inactive
O=C(C(=O)N1CCc2ccccc2C1)N1CCc2ccccc2C1 | inactive
O=C(C1Cc2ccccc2CN1C(=O)c1ccco1)N1CCN(c2ccccc2)CC1 (stereo unspecified) | inactive
Cc1ccc(-c2nc(SCc3ccc(Br)cc3)n3[nH]c(=O)cc3n2)cc1 | inactive
CCOc1cccc(CC(=O)N2CCc3c([nH]c4ccccc34)C2c2ccc(F)cc2)c1OCC (stereo unspecified) | inactive
CCc1ccc(NC(=O)Cn2c(=O)n(CCC(=O)NCc3ccc4c(c3)OCO4)c(=O)c3ccccc32)cc1 | inactive
O=[N+]([O-])c1ccc(C=Nc2ccc(Cl)cc2Cl)s1 | 2.13 µM (active)
CCc1ccccc1NC(=O)Cc1cn(C)c2ccccc12 | inactive
COc1ccc(OC)c(-n2nnc3c(sc4nc(C)c(Br)c(C)c43)c2=O)c1 | inactive
CCN(CC)CCCSc1nc2ccccc2s1 | inactive
O=C(COc1ccc(Cl)cc1)Nc1ccc2c(c1)OCO2 | 19 µM (active)
CCSc1nsc(NC(=O)Nc2cccc(C(C)=O)c2)n1 | 19 µM (active)
CCCCC12CN3CC(C)(CN(C1)C3c1ccc(O)c(OC)c1)C2=O (stereo unspecified) | inactive
Cc1noc(C)c1-c1ccc2ncnc(NC(C)c3ccco3)c2c1 (stereo unspecified) | inactive
CCOc1cc(/C=C(/C#N)c2ccc(Cl)cc2)cc(Cl)c1OCC(=O)O | 3.79 µM (active)
O=C(Nc1c2c(nc3ccccc13)CCCC2)c1ccccc1Br | inactive
COC(=O)c1c(NC(=O)c2ccc(Cl)c(Cl)c2)sc2c1CCCC2 | inactive
C/C(=N\Nc1nc2ccccc2[nH]1)c1cccs1 | 2.69 µM (active)
O=C(NC(=S)Nc1ccccc1C(=O)O)c1ccc(-c2ccc(Br)cc2)o1 | 26.9 µM (active)
Cn1c(N)c(C(=O)COC(=O)COc2ccc(Cl)cc2)c(=O)n(C)c1=O | inactive
N/C(=N\OC(=O)c1ccc2c(c1)OCO2)c1ccc(Br)cc1 | 1.69 µM (active)
CCCC(=O)Nc1cc(C(=O)NCc2ccc(OC)cc2)ccc1S(=O)(=O)c1ccc(Cl)cc1 | inactive
O=S(=O)(c1ccc(Br)c2ccccc12)N1CCOCC1 | inactive

Structure (SMILES) | Potency
O=C(CCN1C(=O)c2ccccc2C1=O)C1=NN[C@@H]2C(=O)N(c3ccc(F)cc3)C(=O)[C@H]12 | inactive
CCN1CCCC1CNC(=O)c1cc2cc(OC)c(OC)cc2[nH]1 (stereo unspecified) | inactive
O=C(/C=C/c1cccc([N+](=O)[O-])c1)OCC(=O)N1CCOCC1 | inactive
CS(=O)(=O)C1=NN2C(=N)/C(=C\c3ccc(OCCOc4ccccc4)cc3)C(=O)N=C2S1 | inactive
O=C(CSc1nc2ccccc2o1)N/N=C/c1ccccc1C(=O)O | inactive
CSc1cc(C)n(-c2ccccc2C)c(=S)c1C(C)=O | inactive
COc1ccc(CCNC(=O)CCCn2c(=O)c3ccccc3n(Cc3ccc(C)cc3)c2=O)cc1OC | inactive
Cc1ccc(CNC(=O)CCC(=O)N2Cc3ccccc3Oc3ncccc32)cc1 | inactive
CCOC(=O)NC(=O)/C(C#N)=C\c1ccccc1 | inactive
COc1ccc2nc(N3CCCC(O)C3)c(C#N)cc2c1 (stereo unspecified) | 7.57 µM (active)
Cc1cc(C)n2nc(C(=O)Nc3cccc(S(=O)(=O)N4CCOCC4)c3)nc2n1 | inactive
Cc1cccc(CSc2nc3ccncc3n2CC(=O)N(C)C2CCCCC2)c1 | inactive
Cn1cc([N+](=O)[O-])c(C(=O)Nc2ccc3c(c2)OCCO3)n1 | 16.9 µM (active)
CCOc1ccc(CNC(=O)c2ccc3c(c2)nnn3C2CCCC2)cc1 | inactive
COc1ccc(NC(=O)CCCN2C(=O)C(c3ccccc3)Oc3cccnc32)cc1 (stereo unspecified) | inactive
Cc1n[nH]c(=O)n1-c1ccc(C(C)C)cc1 | inactive
Cc1nc(SCC(=O)N2CC(=O)Nc3ccccc32)c2c(C)c(C)sc2n1 | inactive
Cc1c(NC(=O)Nc2ccc(F)c(Cl)c2)c(=O)n(-c2ccccc2)n1C | inactive
C=Cc1ccc(Cn2c(C(=O)O)c(CNC3CCCC3)c3ccc(C)cc32)cc1 | inactive
COc1ccc(NC(=O)CCCN2C(=O)CCn3nc(-c4cn(C)c5ccccc45)cc32)cc1OC | inactive
Fc1ccc2nc(Nc3nc4c(s3)CCCC4)sc2c1 | 3.01 µM (active)
CC(C)C(C)NC(=O)COc1ncnc2ccccc12 (stereo unspecified) | inactive
COc1ccccc1-c1sc2ccccc2c1-c1ccc(Br)nc1 | inactive
